Screens (PubChem)
Exocytosis inh – LAMP-1 surface exposure blockers, TALL-104 cells – cell-based, flow cytometry, MLPCN library, primary screen; hit rate 0.66% among 360,000; inhibition, % at 10 µM; TALL-104 LAMP-1 surface exposure; cells stimulated with thapsigargin and PMA;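 active = inhibition above about 55%, limit read from the data; inconclusive = no clear call, values can overlap the other calls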
JMJD2C inh – inhibitors of GASC-1 histone demethylase, primary screen, biochemical, fluorescence, DELFIA europium; Lysine-specific demethylase 4C (Homo sapiens), Q9H3R0; GST-JMJD2C(1-420) H3K9me3 demethylation; inhibition, % at 2.35 µM; hit rate 0.069% among 330,000; AID 2099, 2009;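 active = more than half of a compound's replicate wells show inhibition beyond 50%, single wells judged on their own value; inconclusive = some, but no more than half, of replicates pass 50% inhibition; inactive = no replicate passes 50% inhibition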;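 also: signal counts dimethyl H3K9 product captured on neutravidin plate; 0% = median of DMSO wells and 100% = 0.3 times that DMSO median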
MEX-5 binding – MEX-5 zinc finger RNA-binding disruptors – biochemical, C. elegans, fluorescence polarization, MLPCN library, primary screen; Zinc finger protein mex-5 (Caenorhabditis elegans), Q9XUB2; MEX-5/FITC-TCR2 RNA binding; hits give low values; activity score (negative = inhibition of binding), % at 10 µM; hit rate 0.38% among 300,000;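 active = inhibition past about -25% in most replicates, and total fluorescence under double the plate's negative control median, limit read from the data; inconclusive = replicates evenly split on the limit, or fluorescence at least double controls; inactive = too little inhibition in most replicates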;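 also: 0% = DMSO and -100% = 5 µM competing unlabeled TCR2 RNA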
V-ATPase pH – regulators of yeast V-ATPase proton pumping, primary screen, pHLuorin cytosolic pH fluorescence; S. cerevisiae; response, % at 10 µM; hit rate 0.37% among 350,000; AID 504577, 2011; in the data active = response mostly above about 7.3%, no sharp cut-off; inactive = mostly below about 5.4%; also: actives read high
HTR2A ag – mouse Htr2a agonists via beta-arrestin recruitment, primary screen, cell-based, luminescence; 5-hydroxytryptamine receptor 2A (Mus musculus), P35363; hit rate 0.66% among 360,000; CHO-K1 mHTR2A beta-arrestin complementation; percent of 30 µM serotonin response; activation, % at 7.6 µM; AID 624169, 2012;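 active = activation above a run cutoff, the mean activation of all tested compounds plus 3 SD, cut at about 14% in these data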;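 also: 0% = plate median of compound wells and 100% = 30 µM serotonin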
VLA-4 inh – inhibition in human VLA-4 binding assay, primary screen, VLA-4 allosteric modulator project, MLPCN library, flow cytometry, VLA-4 expressing cells; ligand binding flow cytometry; Integrin alpha-4 (Homo sapiens), P13612; hit rate 0.2% among 330,000; inhibition, % (about 7 µM as worked out from the volumes in the protocol); AID 2557, 2010; in the data active = inhibition above about 50%
MOR ag counter – OPRM1 agonists via beta-arrestin recruitment, confirmation, counter-screen for mouse HTR2A agonist project, cell-based, luminescence, single concentration; shares compounds with HTR2A ag; U2OS OPRM1 beta-arrestin PathHunter; DMSO 0%, DAMGO 9.3 µM 100%; activation, % at 9.3 µM; hit rate 5.3% among 2,300;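 active = mean activation above the mean of DMSO-only wells plus 3 SD, cut at about 0.5% in these data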
Target sequence (P35372 whole entry, looked up): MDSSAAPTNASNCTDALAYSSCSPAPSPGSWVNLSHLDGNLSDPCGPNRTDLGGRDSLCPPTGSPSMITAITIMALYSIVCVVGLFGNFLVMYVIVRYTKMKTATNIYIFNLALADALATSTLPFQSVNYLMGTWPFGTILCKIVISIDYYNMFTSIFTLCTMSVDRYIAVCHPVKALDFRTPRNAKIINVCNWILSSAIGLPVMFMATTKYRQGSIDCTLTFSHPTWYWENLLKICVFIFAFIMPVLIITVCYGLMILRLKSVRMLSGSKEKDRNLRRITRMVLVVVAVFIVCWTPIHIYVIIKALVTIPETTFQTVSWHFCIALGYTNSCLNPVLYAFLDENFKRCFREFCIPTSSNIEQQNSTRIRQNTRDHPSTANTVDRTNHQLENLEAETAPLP
HTR2A ag conf – mouse HTR2A agonists, beta-arrestin recruitment, confirmation, cell-based, luminescence, CHO-K1 PathHunter, triplicate; shares compounds with HTR2A ag; DMSO 0%, 30 µM serotonin 100%; activation, % at 7.6 µM; hit rate 19% among 2,300; AID 624381, 2012;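 active = mean activation across triplicates above the hit threshold derived in the original primary screen, cut at about 15% in these data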
Granule exo CP1 – inhibitors of lytic granule exocytosis, confirmation, TALL-104 cells, flow cytometry, Cherry Pick01. shares compounds with Exocytosis inh. LAMP-1 externalization; stimulated with PMA plus thapsigargin. inhibition, % at 10 µM. hit rate 11% among 1,500; in the data active = inhibition above about 60%;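 also: 0% = stimulated vehicle wells and 100% = unstimulated wells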
Numbers without * were called inactive; ? = inconclusive; nt = not tested or not shown. Rows were chosen to be rich in hits. Some 2.2% of all compounds tested hit in one or more screens of this group.

SMILES	Exocytosis inh	JMJD2C inh	MEX-5 binding	V-ATPase pH	HTR2A ag	VLA-4 inh	MOR ag counter	HTR2A ag conf	others
COc1ccc2cc(C(=O)N3CCN(c4ccccc4OC)CC3)[nH]c2c1	-16	-7	0	3	-6	1	nt	nt
COCCNC(=S)N(CCc1c(C)[nH]c2ccc(F)cc12)Cc1ccco1	63*	2	0	7	28*	5	0	-3	Granule exo CP1=-14
CCOc1cccc(CN2CCCC(C(=O)c3cc(Cl)ccc3OC)C2)c1O (stereo not given)	80*	-4	4	4	23*	4	0	6	Granule exo CP1=-9
CC(C)(C)NC(=O)C(OC(=O)c1cccs1)c1ccccc1 (stereo not given)	0	-20	1	0	-6	2	nt	nt
Cc1ccc(-c2csc(NC(=O)c3ccc(-c4ccccc4)cc3)n2)o1	48	-7	-6	1	0	-18	nt	nt
Cc1cccc(CN2CCC(C(=O)Nc3cccc(-c4cscn4)c3)CC2)n1	4	0	nt	-1	-8	-3	nt	nt
Cc1ccc(CC#N)c(-c2c(CC#N)ccc(C)c2C)c1C	21	nt	nt	-6	-4	nt	nt	nt
O=C(CC1CS(=O)(=O)CC1CC(=O)Oc1ccccc1F)Oc1ccccc1F (stereo not given)	-5	1	1	6	16*	-4	0	-2
O=C(NCC(=O)N(c1cccnc1)C(C(=O)NCc1ccco1)c1ccccc1)c1ccco1 (stereo not given)	2	0	0	-2	15*	13	0	10
CN(CC(=O)Nc1ccccc1Br)CC(=O)Nc1ccccc1C(F)(F)F	-3	-7	-1	-1	4	1	nt	nt
Nc1ccc(N2CCN(c3ccc(Cl)c(Cl)c3)CC2)cc1	3	9	1	0	35*	-1	0	-5
O=C(CNC(=O)c1cccs1)Nc1cccc(S(=O)(=O)N2CCOCC2)c1	-6	nt	nt	2	4	nt	nt	nt
CC(OC(=O)c1ncc(Cl)c(Cl)c1Cl)C(=O)NC1(C#N)CCCCC1 (stereo not given)	-10	0	3	3	-3	1	nt	nt
Cc1cccc2nc(COc3ccc4ccccc4c3Br)cn12	19	-1	0	-2	32*	-1	0	11
CCOc1cccc2sc(N(CCCN(C)C)C(=O)c3ccc(S(=O)(=O)N(CC)Cc4ccccc4)cc3)nc12	64*	-14	0	2	-12	16	nt	nt	Granule exo CP1=60*
COc1ccccc1C1CC(=O)Nc2c1c(=O)n(C)c(=O)n2C (stereo not given)	-8	-1	-2	-2	14*	-11	0	2
Cc1cc(Cl)c(OCCCNCc2ccccc2)c(Br)c1	-15	-1	0	6	20*	4	0	10
CCOC(=O)C1=CN(Cc2ccco2)S(=O)(=O)N(CC)C1c1ccccc1 (stereo not given)	4	nt	nt	-1	10	nt	nt	nt
Cc1ccc(CN2C(=O)c3ccccc3C2c2nnnn2-c2ccc3c(c2)OCCO3)cc1 (stereo not given)	-4	nt	nt	nt	0	nt	nt	nt
COc1coc(/C=C/C(=O)O)cc1=O	1	2	2	4	22*	-4	0	0
CC(=O)Nc1ccc(SC[C@H](CC(C)C)N2CCN(CCc3ccccc3)CCC2=O)cc1	66*	2	0	1	19*	-2	0	17*	Granule exo CP1=-3
CC(CCc1ccccc1)NC(=O)CCCn1ncn2c(cc3occc32)c1=O (stereo not given)	6	7	-1	-3	-4	12	nt	nt
CN1C2C(Br)CCCCN2c2ccc(F)cc2S1(=O)=O (stereo not given)	-1	12	-2	-8	2	11	nt	nt
CC(C)CC1NC(=O)N(CC(=O)Nc2cccc(Br)c2)C1=O (stereo not given)	4	15	nt	2	2	13	nt	nt
N#Cc1ccccc1Cn1c(=O)n(CCCC(=O)NCc2ccc3c(c2)OCO3)c(=O)c2ccccc21	-3	-2	0	-2	15*	12	0	-2
SMILES	Exocytosis inh	JMJD2C inh	MEX-5 binding	V-ATPase pH	HTR2A ag	VLA-4 inh	MOR ag counter	HTR2A ag conf	others
Cc1cc(C(=O)CSc2nc3ccccc3[nH]2)c(C)n1CC1CCCO1 (stereo not given)	90*	-10	-1	-2	25*	3	0	10	Granule exo CP1=77*
COc1ccc(C)cc1NC(=O)CN1CCN(c2ccccn2)CC1	-2	-39	-1	1	-8	10	nt	nt
Cc1ccc(NC(=O)CSc2nc3ccccc3c(=O)n2CCCN2CCCCC2)cc1Cl	79*	-1	-1	1	30*	14	0	10	Granule exo CP1=58
Cc1ccc(OCC(=O)NCCCNC(=O)c2cccnc2)cc1	36	0	-2	-5	1	-5	nt	nt
COc1cc2c(cc1OC)[C@@H]1Cc3cc4c(cc3[C@H](C2)N1C)OCO4	79*	3	0	0	18*	-5	0	-4	Granule exo CP1=-14
O=C(CCN1CCN(c2ccccc2)CC1)N/N=C/c1ccccc1OC(F)F	7	8	0	1	17*	-19	0	50*
CCCCCc1cc(=O)oc2c(C(CCN3CCN(c4ccccc4)CC3)c3ccc4c(c3)OCO4)c(OC)cc(OC)c12 (stereo not given)	-4	9	0	-1	22*	-9	-1	49*
Cc1[nH]c2ccccc2c1C(=O)C(=O)NCCc1c[nH]c2ccccc12	4	0	-2	-1	15*	-6	0	-4
CN1CCC(N(C)C(=O)c2cc(-c3ccccc3Cl)nc3ccccc23)CC1	1	14	nt	1	-11	-10	nt	nt
CN(C)c1ccc(C(C(=O)NCc2ccccc2)N(Cc2ccco2)C(=O)c2snc(C(N)=O)c2N)cc1 (stereo not given)	99*	5	-2	-5	16*	-16	-1	3	Granule exo CP1=2
